The text below walks through data of PubChem BioAssay (NCATS).

The nature of experiment [1]: Primary qHTS for inhibitors of SARS-S pseudo-typed particle cell entry (AID 1479145). Also: nearly all actives have a fitted effect of over 45% in size. On the technique in general: In qHTS, concentration-response curves come from the screen itself.
Experiment [2] in a line: Primary qHTS for Huh7 cytotoxicity: counterscreen for inhibitors of MERS-S pseudotyped particle cell entry (AID 1479147). Also: potency is read from the fitted curve at half-maximal effect.
Experiment [3] can be described thus: Primary qHTS for inhibitors of MERS-S pseudo-typed particle cell entry (AID 1479149). Also: nearly all actives have a fitted effect of over 60% in size.
A short description of experiment [4]: Primary qHTS for Vero E6 cytotoxicity: counterscreen for inhibitors of SARS-S pseudo-typed particle cell entry (AID 1479150). Also: potency is read from the fitted curve at half-maximal effect.

Records with an inconclusive call do not appear. Values without a mark were called inactive. Activity calls are given as the source filed them. Calls follow the shape of the full dose curve.

With `C[C@@H]1C[C@H]2[C@@H]3C[C@H](F)C4=CC(=O)C=C[C@]4(C)[C@@]3(F)[C@@H](O)C[C@]2(C)[C@@]1(O)C(=O)CO`, the Potency entry in experiment [1], in experiment [2], in experiment [3] and in experiment [4] was “inactive” in each case.

On to `O=S(=O)(O)c1ccc(O)cc1`, for which the Potency result in experiment [1], in experiment [2], in experiment [3] and in experiment [4] was “inactive” throughout.

Regarding `CC(C)c1ccc2oc3nc(N)c(C(=O)O)cc3c(=O)c2c1`, the Potency result in experiment [1] and in experiment [3] was “inactive” throughout. Further, the Potency in experiment [2] is 10 µM (active); in experiment [4], 7.94 µM (active).

As to `CCCCOC(=O)c1ccc(O)cc1`, the Potency result in experiment [1], in experiment [2], in experiment [3] and in experiment [4] was “inactive” in each case.

As for `CC(=O)c1ccc(S(=O)(=O)NC(=O)NC2CCCCC2)cc1`, the Potency result in experiment [1], in experiment [2], in experiment [3] and in experiment [4] was “inactive” throughout.

`NS(=O)(=O)c1cc(C(=O)NN2C[C@H]3[C@H]4CCC(C4)[C@H]3C2)ccc1Cl`: the Potency result in experiment [1], in experiment [2], in experiment [3] and in experiment [4] was “inactive” in each case.

For `Clc1cccc(C(c2ccc3nc[nH]c3c2)n2ccnc2)c1` (stereo unspecified), the Potency entry in experiment [1], in experiment [2], in experiment [3] and in experiment [4] was “inactive” each time.

As for `CCCCCCCCCCCCCCCC(=O)OCCC1CCN(CCCN2c3ccccc3Sc3ccc(S(=O)(=O)N(C)C)cc32)CC1`, the Potency entry in experiment [1], in experiment [2], in experiment [3] and in experiment [4] was “inactive” each time.

Regarding `CC(=O)OCC(=O)[C@@]1(OC(C)=O)[C@@H](C)C[C@H]2[C@@H]3C[C@H](F)C4=CC(=O)C=C[C@]4(C)[C@@]3(F)[C@@H](O)C[C@@]21C`, the Potency result in experiment [1], in experiment [2], in experiment [3] and in experiment [4] was “inactive” throughout.

For the molecule `c1ccc2sc(SSc3nc4ccccc4s3)nc2c1`, the Potency entry in experiment [1], in experiment [2], in experiment [3] and in experiment [4] was “inactive” in each case.

In the case of `NC(=O)N1c2ccccc2C=Cc2ccccc21`, the Potency entry in experiment [1], in experiment [2], in experiment [3] and in experiment [4] was “inactive” each time.

As to `OC[C@H]1O[C@@H](n2cnc3c2NC=NC[C@H]3O)C[C@@H]1O`, the Potency result in experiment [1], in experiment [2], in experiment [3] and in experiment [4] was “inactive” throughout.

On to `COc1ccc2cc([C@H](C)C(=O)O)ccc2c1`, for which the Potency result in experiment [1], in experiment [2], in experiment [3] and in experiment [4] was “inactive” each time.

Turning to `CC[C@H](C)[C@H](N)C(=O)O`, the Potency entry in experiment [1], in experiment [2], in experiment [3] and in experiment [4] was “inactive” throughout.

With `CCCCCCCCCCCCCCCCCC(=O)OCC(O)CO` (stereo unspecified), the Potency entry in experiment [1], in experiment [2], in experiment [3] and in experiment [4] was “inactive” in each case.

For `CC(=O)N(CC(O)CO)c1c(I)c(C(=O)NCCO)c(I)c(C(=O)NCC(O)CO)c1I` (stereo unspecified), the Potency result in experiment [1], in experiment [2], in experiment [3] and in experiment [4] was “inactive” each time.

Consider `CO[C@@]1(NC(=O)C2SC(=C(C(N)=O)C(=O)O)S2)C(=O)N2C(C(=O)O)=C(CSc3nnnn3C)CS[C@@H]21` (stereo partly specified), for which the Potency result in experiment [1], in experiment [2], in experiment [3] and in experiment [4] was “inactive” each time.

For the molecule `CC(CC(C#N)(c1ccccc1)C(C)C)N(C)C` (stereo unspecified), the Potency entry in experiment [1], in experiment [2], in experiment [3] and in experiment [4] was “inactive” in each case.

On to `C/C(=C(\CCO)SS/C(CCO)=C(\C)N(C=O)Cc1cnc(C)nc1N)N(C=O)Cc1cnc(C)nc1N`, for which the Potency result in experiment [1], in experiment [2], in experiment [3] and in experiment [4] was “inactive” each time.

Regarding `CCOC(=O)[C@H](CCc1ccccc1)N[C@@H](C)C(=O)N1CCC[C@H]1C(=O)O`, the Potency result in experiment [1], in experiment [2], in experiment [3] and in experiment [4] was “inactive” in each case.

As for `Nc1nc(-c2ccccc2)c(Br)c(=O)[nH]1`, the Potency entry in experiment [1], in experiment [2], in experiment [3] and in experiment [4] was “inactive” each time.

In the case of `C[C@]12CCC(=O)C=C1CC[C@@H]1[C@@H]2[C@@H](O)C[C@@]2(C)[C@H]1CC[C@]2(O)C(=O)COC(=O)CCC(=O)O`, the Potency entry in experiment [1], in experiment [2], in experiment [3] and in experiment [4] was “inactive” in each case.

For `Cc1cc2cc3c(C)cc(=O)oc3c(C)c2o1`, the Potency entry in experiment [1], in experiment [2], in experiment [3] and in experiment [4] was “inactive” in each case.

With `COc1ccc(O)cc1`, the Potency entry in experiment [1], in experiment [2], in experiment [3] and in experiment [4] was “inactive” in each case.

As for `CC(C)Cn1cnc2c(N)nc3ccccc3c21`, the Potency result in experiment [1], in experiment [2], in experiment [3] and in experiment [4] was “inactive” throughout.

Consider `Oc1cccc(O)c1`, for which the Potency result in experiment [1], in experiment [2], in experiment [3] and in experiment [4] was “inactive” each time.

For `O=C(O)CCCCCCCC(=O)O`, the Potency result in experiment [1], in experiment [2], in experiment [3] and in experiment [4] was “inactive” throughout.

`Nc1nc2[nH]cc(CCc3ccc(C(=O)N[C@@H](CCC(=O)O)C(=O)O)cc3)c2c(=O)[nH]1`: the Potency entry in experiment [1], in experiment [2], in experiment [3] and in experiment [4] was “inactive” in each case.

`CCC1=C(C)CN(C(=O)NCCc2ccc(S(=O)(=O)NC(=O)NC3CCC(C)CC3)cc2)C1=O` (stereo unspecified): the Potency result in experiment [1], in experiment [2], in experiment [3] and in experiment [4] was “inactive” in each case.

In the case of `NNC(=O)c1ccncc1`, the Potency result in experiment [1], in experiment [2], in experiment [3] and in experiment [4] was “inactive” in each case.

As to `CCOC(=O)C1=C(C)NC(C)=C(C(=O)OC)C1c1cccc([N+](=O)[O-])c1` (stereo unspecified), the Potency result in experiment [1], in experiment [2], in experiment [3] and in experiment [4] was “inactive” in each case.

As to `CS(=O)(=O)c1ccc([C@@H](O)[C@@H](CO)NC(=O)C(Cl)Cl)cc1`, the Potency result in experiment [1], in experiment [2], in experiment [3] and in experiment [4] was “inactive” each time.

On to `CC(C)(Oc1ccc(C2CC2(Cl)Cl)cc1)C(=O)O` (stereo unspecified), for which the Potency result in experiment [1], in experiment [2], in experiment [3] and in experiment [4] was “inactive” each time.

For `O=c1[nH]c(=O)n([C@H]2CCCO2)cc1F`, the Potency result in experiment [1], in experiment [2], in experiment [3] and in experiment [4] was “inactive” throughout.
